Compounds with a hit are over-represented: about 12% of the library has one in this group of screens.
WT yeast gro inh – growth inhibition of WT strain, primary screen, mitochondrial fusion inhibitor project, WT and mutant strains, chemical genetic; AID 1362, 2008; inhibition, % at 10 µM; actives 2.1% (n = 190,000); mitochondrial fusion phenotypic screen; in the data active = inhibition above about 58%; tested in S. cerevisiae
L major viab – Leishmania major promastigote growth inhibition, primary screen; Leishmania major promastigotes, resazurin fluorescence viability; inhibition, % at 10 µM; actives 9% (n = 200,000); AID 1063, 2008; in the data active = inhibition above about 50%;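 note: promastigotes grown with compound for 44 hours at 28 °C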
Arbovirus anti – antivirals against arbovirus infection, primary screen, cell-based, full library, 10K replicate subset | arbovirus infection cell-based antiviral screen | inhibition, % at 10 µM | AID 1251, 2008 | actives 0.37% (n = 200,000); in the data active = inhibition above about 30%
CHOP inh – inhibitors of CHOP promoter induction, primary screen, cell-based, unfolded protein response, luciferase reporter; actives 3.8% (n = 220,000); CHO-K1 CHOP-promoter luciferase, tunicamycin-induced, 15-18 h; AID 2732, 2010; inhibition, % at 10 µM;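 active = compounds that reduced the stress-induced luciferase reporter signal by more than about 70% of percent inhibition, limit read from the data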
A number is an active result; . = inactive; / = no result shown.

SMILES	WT yeast gro inh	L major viab	Arbovirus anti	CHOP inh
Fc1ccc(Oc2nccc(-c3ccc(Cl)cc3)n2)cc1	.	.	.	81
O=[N+]([O-])c1cccc(/C=N/n2cnnc2)c1O	.	68	.	.
CCC(c1nnnn1Cc1cccs1)N1CCN(C(=O)c2ccco2)CC1 (stereo not drawn)	.	.	.	.
CC1(c2ccccc2Cl)NC(=O)N(CC(=O)Nc2ccc3c(c2)OCO3)C1=O (stereo not drawn)	.	.	.	.
CCOC(=O)C1=C(CC)Nc2ccccc2N/C1=N\S(=O)(=O)c1cc(Br)ccc1Br	.	.	.	.
Cc1nc2cc(-c3ccccc3)nn2c(C)c1CCC(=O)N1CCN(c2ccccn2)CC1	.	.	.	70.8
O=C(NCc1ccccc1)c1ccc(CS(=O)(=O)c2ccccc2)o1	.	.	.	.
COc1ccc(-c2csc(C3=C(O)CN(C(C)C)C3=N)n2)cc1OC	.	72	.	.
O=C(Nc1nccs1)c1cn(-c2ccccc2)nc1-c1ccncc1	.	.	.	.
COc1cccc(OC)c1C(=O)OCC(=O)NC(=O)NCc1ccccc1	.	.	.	.
Cc1cccc(NC(=O)Cn2cnc3ccccc3c2=O)c1C	.	.	.	.
COc1ccc(C2NC(c3ccc(OC)cc3)C(c3ccccc3)C(=O)C2c2ccccc2)cc1 (stereo not drawn)	.	98	.	.
Cc1ccc(N(C(=O)c2nsc(Cl)c2Cl)C(C(=O)NC2CCCC2)c2ccc(O)cc2)cc1C (stereo not drawn)	.	76.4	.	.
Cc1nc2cc(-c3cccc(F)c3)nn2c(C)c1CCC(=O)NC(C)CCc1ccco1 (stereo not drawn)	.	100	.	82
Cc1ccc2c(C(=O)CNc3nncs3)c(C)[nH]c2c1	/	/	/	.
Cc1nn(CC(=O)c2ccccc2)c(=O)c2nn(-c3ccccc3F)c(C)c12	.	.	.	.
CCN(CC)CCNC(=O)c1c(O)c2cc(OC)c(OC)cc2[nH]c1=O	.	78.6	.	.
O=[N+]([O-])c1cccc(/C=N/Nc2nc(N3CCOCC3)nc(N3CCOCC3)n2)c1	.	73	.	.
COc1cc(C(O)CO)ccc1OS(=O)(=O)O (stereo not drawn)	/	/	/	.
CN(C)CCCN(C(=O)c1ccco1)c1nc2ccc(F)cc2s1	.	.	.	.
CNC(=S)N1N=C(c2ccc(C)cc2)CC1c1ccc(OC)cc1 (stereo not drawn)	.	96.5	.	.
CCCCOC(=O)C1=C(C)Nc2ncnn2C1c1cc(OC)ccc1OC (stereo not drawn)	.	.	.	.
COc1ccc(C2=NN(C(C#N)c3ccc(OC)c(OC)c3)C(c3ccccc3)C2)cc1 (stereo not drawn)	.	100	.	.
N#C/C(=C/c1ccc(N2CCCCC2)cc1)c1cccc(F)c1	.	99.0	.	.
Cc1c(C(=O)O)cccc1-n1c(C)cc(/C=N/NC(=O)c2cc3ccccc3o2)c1C	.	56	.	.
SMILES	WT yeast gro inh	L major viab	Arbovirus anti	CHOP inh
CCc1ccc(N2C(=O)Cc3c2nc(N)c(C#N)c3N)cc1	.	.	.	.
COc1ccc(S(=O)(=O)Nc2ccccc2-c2nnn(CC(=O)Nc3ccccc3OC)n2)cc1	.	98	.	76
COc1ccc(Cl)cc1C(Nc1cccnc1)c1ccc2cccnc2c1O (stereo not drawn)	.	62	.	.
COc1cc(OC)cc(C(=O)Nc2nnc(Cc3ccc(OC)c(OC)c3)s2)c1	.	.	.	.
Nn1c(-c2ccc(O)cc2)nnc1-c1ccc(O)cc1	/	/	/	.
COC(=O)Nc1cc(C)nc2ccccc12	.	55	.	.
O=C(/C=C/c1ccc2c(c1)OCCCO2)c1ccc2ccccc2c1O	.	.	32	.
COc1ccc(NC(=O)c2cc(=O)[nH]c(=O)[nH]2)cc1S(=O)(=O)Nc1ccccc1Cl	.	.	.	.
COc1cc(OC)c2c(O)c3c(c(-c4c5c(c(O)c6c(OC)cc(OC)cc46)CO[C@@H](C)[C@H]5O)c2c1)[C@H](O)[C@H](C)OC3	.	.	.	.
CC(C)N1CCc2c(sc(NC(=O)c3nc4ccccc4s3)c2C(N)=O)C1	.	.	.	.
COc1ccc(NC(=O)COC(=O)c2ccc(Cl)c(S(N)(=O)=O)c2)c([N+](=O)[O-])c1	/	/	/	.
CCOc1ccc(N2C(=O)CC(SC(=NC)Nc3ccc4c(c3)OCO4)C2=O)cc1 (stereo not drawn)	.	.	.	73
COc1ccc(OC)c(/C=C/C(=O)OCC(=O)Nc2cccc(C(C)=O)c2)c1	.	66	.	.
Cc1cc(C(F)F)n2ncc(C(=O)N3CCc4ccccc4C3)c2n1	.	.	.	.
CS(=O)(=O)Nc1nc2n(n1)C(c1ccccc1)CC(c1ccccc1)N2 (stereo not drawn)	/	/	/	.
Cc1c(C(=O)O)sc2nc(CSc3ncc(C(F)(F)F)cc3Cl)[nH]c(=O)c12	/	/	/	.

Screens as filed in PubChem BioAssay.
